Data on 91 compounds can be found in PubChem BioAssay AID463173 (ICCB-Longwood Screening Facility, Harvard Medical School, 2010).

Among all 52,000 compounds or so, about 4,300 (8.3%) were called active. The entries come from a sample that favours actives as a whole. Unmarked numbers belong to inactive results. No stated cut-off is given here; in the data, active means survival mostly below about 52% (no sharp cut-off); inactive means mostly above about 56%.

This assay concerns DeltatarO mutant. Put plainly: growth inhibition of S. aureus wild type versus tarO mutant, primary screen, teichoic acid synthesis inhibitors, RN4220, OD600 (AID 463173). The following applies: OD600, 18 h, stronger effect = lower value, screened at 18.75 µg/mL (by protocol).
`CN1C(=O)Cc2cc(S(=O)(=O)CCC(=O)N3CCN(c4cccc(Cl)c4)CC3)ccc21`: the survival is 62%. On to `O=C(NC1CCCCC1)C1OC(c2ccccc2)OC1C(=O)NC1CCCCC1` (stereo unspecified), for which the survival was 86%. As for `COc1ccc(-c2nc(CSCC(=O)N3CCN(c4cc(Cl)ccc4C)CC3)c(C)o2)cc1`, the survival was -4% (active).

For `CCOc1ccc(NC(=O)c2ccc(-c3cccc(Cl)c3C)o2)cc1`, the survival is 42% (active). As to `CC(=O)c1ccc(NC(=O)c2cc(C)nc3c2c(C)nn3-c2ccc(C)cc2)cc1`, the survival is 102%.

Regarding `COc1ccc(N(CC(=O)NCc2ccc(F)cc2)S(=O)(=O)c2c(C)noc2C)cc1`, the survival was 82%. Then `Cc1cccc(-c2nc(CSCC(=O)N3CCN(c4ccccc4)CC3)c(C)o2)c1`, with 17% (active); and `COc1ccc(C2=C(N3CCN(c4cc(C)ccc4C)CC3)c3ccccc3C2=O)cc1`, with 28% (active); and `Cc1ccc(NC(=O)CSc2nncn3c2cc2sccc23)cc1F`, with 61%. For the compound `CCC(C(=O)Nc1cccc(C#N)c1)n1c(=O)c(-c2ccccc2NC(C)=O)nc2ccccc21` (stereo unspecified), the survival is 100%.

Turning to `CCCC(=O)Nc1nnc(S(=O)(=O)N2CCCCCC2)s1`, the survival was 91%. With `CC(C)c1nn2c(=O)cc(COC(=O)c3ccccc3Cl)nc2s1`, the survival is 88%. `Cc1cccc(N(C(=O)c2csnn2)C(C(=O)NC2CCCCC2)c2ccco2)c1` (stereo unspecified): the survival is 87%.

Take `CCN1CCN(c2nc3c(S(=O)(=O)c4ccc(C)cc4)nnn3c3ccsc23)CC1`: the survival is 65%.

Turning to `N#Cc1ccccc1NC(=O)C(=O)NCC(c1cccnc1)N1CCc2ccccc21` (stereo unspecified), the survival was 53%. Regarding `Cc1nc(C)c(-c2csc(NCc3ccccc3)n2)s1`, the survival was 65% (active). Regarding `Cc1cc(C)c(NC(=O)c2cc(CN3CCOCC3)on2)c(C)c1`, the survival is 70%. As for `Cc1ccc(NC(=O)c2ccc(=O)n(CC(=O)Nc3ccccc3)n2)cc1`, the survival was 85%. Consider `COC(=O)CSc1ncc2c(n1)-c1ccccc1N(Cc1ccc(Cl)cc1)S2(=O)=O`, for which the survival was 69%.

Take `Cc1ccccc1Nc1sc(C(=O)c2ccccc2)c(N)c1S(C)(=O)=O`: the survival was 99%.

Take `CC(C)(C)C(=O)CSc1nc2ccsc2c(=O)n1Cc1ccccc1Cl`: the survival is 77%. Take `Cc1ccc(S(=O)(=O)CCC(=O)N2CCN(c3nc4c(C)c(C)ccc4s3)CC2)cc1`: the survival was 92%. Turning to `COc1ccc(NC(=O)C2=C(C)C(=O)OC23CCN(C(C)C)CC3)cc1Cl`, the survival was 83%. In the case of `CCOc1ccc2nc(NC3=NCCC(=O)N3)nc(C)c2c1`, the survival is 80%.

For `CCOC(=O)C1=C(CN2CCN(c3ccc(C)cc3C)CC2)NC(=O)NC1c1ccc(OC)cc1` (stereo unspecified), the survival is 97%.

`CC(=O)c1cccc(NC(=O)Cn2cc(C(=O)c3cccc(Cl)c3)c(=O)c3ccc(C)nc32)c1`: the survival was 56%. As to `O=C(NCc1cccc(Cl)c1)C1CCCN(c2ncnc3onc(-c4ccc(F)cc4)c23)C1` (stereo unspecified), the survival was 90%.

Regarding `Cc1ccc(CCNC(=O)c2ccc3[nH]c(C)c(C)c3c2)cc1`, the survival is 116%. Turning to `CCOc1ccc(NC(=O)CCS(=O)(=O)c2cc3c4c(c2)CCN4C(=O)CC3)cc1`, the survival is 74%. With `Cc1nc2ccn(Cc3ccco3)c(=O)c2cc1C(=O)NCc1ccc(Cl)cc1`, the survival is 47% (active). Then `Cc1ccc2nc(NC(=O)CSc3nccn3Cc3ccc(F)cc3)sc2c1`, with 99%; and `CCN(CC)CCNC(=O)Cn1nc(C)c2c(C)n(-c3ccccc3)nc2c1=O`, with 70%. Regarding `O=C(Nc1cccc(C(=O)OCc2cc(=O)n3nc(C4CC4)sc3n2)c1)c1ccccc1`, the survival is 6% (active).

`O=C(CSc1oc(-c2ccccc2)nc1S(=O)(=O)c1ccc(Br)cc1)c1ccccc1`: the survival is 58%.

As for `Cc1cccc(-n2c(=O)c3c(c4cc(C)ccc4n3C)n(CC(=O)Nc3ccc(C)cc3C)c2=O)c1`, the survival was 69%.

In the case of `Cc1ccc(-c2cc(C(F)(F)F)n3nc(C(=O)Nc4sc5c(c4C#N)CCC(C)C5)cc3n2)cc1` (stereo unspecified), the survival is 95%. Then `COc1cc(OC)c(NC(=O)c2cc(C)nc3c2c(C)nn3-c2ccc(C)cc2)cc1Cl`, with 103%. In the case of `Cc1cccc(NC(=O)N2CCC(CN3CCc4ccccc4C3)CC2)c1C`, the survival was -2% (active). Then `Cc1ccc(C)c(NC(=O)c2cc(S(=O)(=O)NCCC3=CCCCC3)ccc2F)c1`, with 52% (active); and `CCC1=NN(C(=O)Cc2ccccc2)C(O)(c2ccccc2)C1` (stereo unspecified), with 77%; and `N#CC1=C(N)N(c2ccc(Cl)cc2)C2=C(C(=O)CCC2)C1c1cc(CN2CCOCC2)cs1` (stereo unspecified), with 59%. On to `CCOc1ccccc1NC(=O)C1CCN(S(=O)(=O)c2ccc3c(c2)CCCN3C(C)=O)CC1`, for which the survival is 75%. Consider `O=C(CN1C(=O)C2CCCCN2c2ccc(C(=O)N3CCCC3)cc21)NCc1cccc(Cl)c1` (stereo unspecified), for which the survival is 68%. Regarding `COc1ccc(-c2noc(CC(=O)N(C)c3ccccc3F)n2)cc1`, the survival was 87%.

Take `Cc1ccc(O)c(-c2ccnc3cc(-c4ccc(Cl)cc4)nn23)c1`: the survival is 86%. On to `Cc1cccc(CC(=O)Nc2cccc(-c3nc4cccnc4s3)c2)c1`, for which the survival was 93%. `CCCCOc1ccc(-c2nnn(C(C)(C)C(=O)O)n2)cc1`: the survival was 99%. The value for `Cc1cc(C)cc(NC(=O)CCCn2c(=O)c3cccn3c3ccccc32)c1` was 59%. For the compound `COc1cccc(NC(=O)CSc2nc3ccccc3nc2N2CCOCC2)c1`, the survival is 54%. In the case of `COc1ccc(Nc2ncnc3onc(C)c23)cc1Cl`, the survival was 87%. The value for `CC(=O)c1ccc(Oc2nc(C)nc3c2oc2ccccc23)cc1` was 92%; that for `O=C(Nc1cccc(F)c1)C1CCN(S(=O)(=O)c2ccc3[nH]c4c(c3c2)CCCCC4)CC1` was 89%. As to `O=C(O)CCn1c(=O)c2cccn2c2cccnc21`, the survival was 98%. For the compound `O=C(O)c1cc(-n2c(/C=C\c3ccc(F)cc3)nc3ccccc3c2=O)ccc1Cl`, the survival is 94%. Then `Cc1ccc(CNC(=O)Cn2cc(C(=O)c3ccc(F)cc3)c(=O)c3ccc(C)nc32)cc1`, with 52% (active); and `COc1cc(Cl)c(C)cc1NC(=O)c1ccc2c(SCC(=O)O)c3c(nc2c1)CCCC3`, with 41% (active). Turning to `COc1ccc2oc(=O)cc(CN3CCN(C(=O)c4ccccc4)CC3)c2c1`, the survival is 41% (active). As to `COc1ccc(OCCSc2nc3ccccc3n2CC(=O)N2CCOCC2)cc1`, the survival was 51%. With `CCOC(=O)c1cc(-c2ccc(OC)cc2)n(CCC(=O)Nc2cccc(C)c2C)c1C`, the survival is 93%. The value for `O=C(CCc1ccccc1)NC1CC(=O)N(c2ccccc2)C1` (stereo unspecified) was 94%; that for `CC(=O)c1c(C)n(-c2cccc(C)c2)c2ccc(OC(=O)COc3ccccc3)cc12` was 70%. Turning to `O=C1/C(=C/C2=Cc3ccccc3OC2)SC(=S)N1C1CCS(=O)(=O)C1` (stereo unspecified), the survival was 44% (active). As to `COc1ccc(Br)cc1CNC(=O)C(C)n1nc(C)n2c(cc3occc32)c1=O` (stereo unspecified), the survival was 46% (active). As to `Cc1cc(-c2ccccc2)nc2cc(C(N)=O)nn12`, the survival is 71%.

Consider `COc1ccc(-c2cn3nc(N4CCCC(C(=O)Nc5cccc(Cl)c5C)C4)sc3n2)cc1` (stereo unspecified), for which the survival was 82%. Turning to `O=C(O)CCCC(=O)N1CCc2cc(S(=O)(=O)NCc3ccccc3)ccc21`, the survival is 111%. With `CCOC(=O)C1CCCN(C(=O)c2ccc3c(c2)sc2nc(-c4cccc(OC)c4)cn23)C1` (stereo unspecified), the survival is 77%. For the compound `Cc1cc(SCC(=O)Nc2nsc(-c3ccc(C(C)(C)C)cc3)n2)nc2ccccc12`, the survival is 13% (active). On to `CCOc1ccc(C2C(=O)N(C3CCCCCC3)CC(=O)N2Cc2ccc(C)cc2)cc1OC` (stereo unspecified), for which the survival was 96%. With `Cc1ccc(C(=O)N(Cc2ccco2)Cc2ccco2)cc1`, the survival was 61%. In the case of `CCOc1ccc(Nc2sc(C(=O)c3ccc(F)cc3)c(N)c2S(=O)(=O)c2ccc(C)cc2)cc1`, the survival was 52% (active). Take `Cc1ccc(NC(=O)C(Cc2ccccc2)NS(=O)(=O)c2ccc3c(c2)c(=O)n(C)c(=O)n3C)cc1` (stereo unspecified): the survival was 64%. Turning to `CCn1c(=O)c2cc(C(=O)N(CC(C)C)CC(C)C)sc2c2ccccc21`, the survival was -4% (active).

Consider `CC(C)CCNC(=O)c1ccc2c(c1)NC(=O)C(CS(=O)(=O)Cc1ccc(F)cc1)N2` (stereo unspecified), for which the survival is 80%. Turning to `COc1ccc(CN(Cc2ccco2)C(=O)c2ccccc2F)cc1`, the survival was 74%. For `Cc1cccc(NC(=O)CS(=O)(=O)c2nc(-c3ccccc3)cn2-c2cccc(Cl)c2)c1C`, the survival is 63%. The value for `CCCCN(Cc1ccccc1)S(=O)(=O)c1cc(Br)cc2c1N(C(=O)C1CC1)CC2` was 57%. The value for `Cc1cc(C)cc(NC(=O)CSc2cc(C)[nH]c(=O)n2)c1` was 90%; that for `Cc1ccc(NC(=O)[C@H](Cc2ccccc2)N2Cc3ccccc3C2=O)cc1F` was 84%.

Consider `Cc1cccc(C)c1NC(=O)c1nc(S(C)(=O)=O)ncc1N(Cc1ccc(F)cc1)Cc1ccco1`, for which the survival was 46%. With `COc1ccc(N2CCN(C(=O)C3CCN(S(=O)(=O)Cc4ccccc4)CC3)CC2)cc1`, the survival was 78%.

As for `COC(=O)c1scc(-c2ccc(C)cc2)c1S(=O)(=O)N1CCN(c2ccccc2)CC1`, the survival is 72%.

`Cc1cccc(CC2C(=O)Nc3ccccc32)c1` (stereo unspecified): the survival is 87%. Turning to `CC(Sc1nc(NC(C)(C)C)nc(N(C)C)n1)C(=O)Nc1ccccc1` (stereo unspecified), the survival was 68%. Turning to `COC(=O)NCc1c(C)nn(-c2ccccc2)c1-n1cccc1`, the survival was 96%. On to `CCOc1ccc(NC(=O)CC2C(=O)N(c3ccccc3)C(=O)N2CCc2ccc(OC)cc2)cc1` (stereo unspecified), for which the survival is 59%. Turning to `Cc1cccc(C(=O)N2CCc3cc(CNC(=O)c4cc5ccccc5[nH]4)ccc32)c1`, the survival was 81%. For `O=C(NCc1ccco1)c1ccc2c(c1)N(Cc1ccccc1)C(=O)c1ccccc1S2(=O)=O`, the survival was 68%. On to `CCN(CC)C(=O)c1sc(NC(C)=O)c(C(=O)OC)c1C`, for which the survival was 99%. Take `CCOc1ccc(-c2cc(NC(=O)c3ccc(C)cc3)c(C(=O)OC)s2)cc1`: the survival is 70%. `COc1cccc(CNC(=O)CN(c2ccc(C)cc2)S(=O)(=O)N(C)C)c1OC`: the survival is 94%.
